Active and inactive are the calls of the source.
Experiments:
[1] = test system: PRMT1 (protein arginine N-methyltransferase 1); assay: PRMT1 binders on small-molecule microarrays, primary screen, biochemical, small-molecule microarray, 635 nm fluorescence (AID 1088); conditions: small-molecule microarray binding, higher = more signal;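 note: binding of Prmt1 protein to compounds spotted on small-molecule microarray slides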
[2] = yeast growth modulation, basal conditions, primary screen, YJM789 clinical isolate, OD600, 24 h (AID 1089);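 note: growth of clinical yeast isolate S. cerevisiae YJM 789 seeded 1000 cells per well; test concentration not given here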; conditions: S. cerevisiae YJM789 growth, higher = more signal, called active from +8 up or from −8 down
[3] = fission yeast growth modulation, primary screen, strain 972, OD600, 24 h, no modulator (AID 1090);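 note: basal condition with compound alone and no growth modifier present; test concentration not given here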; conditions: S. pombe 972 growth, higher = more signal, called active from +8 up or from −8 down
[4] = S. cerevisiae growth modulation with rapamycin, primary screen, strain BY4716, OD600, 96 h (AID 1091); conditions: higher = more signal, called active from +8 up or from −8 down; note: test concentration not given here
[5] = target: Torsin-1A-interacting protein 2 (Homo sapiens) (UniProt Q8NFQ8); assay: LULL1 binders on small-molecule microarray, primary screen, cell lysate, human LULL1 lysate, 635/667 nm fluorescence (AID 1092); conditions: hLULL1 lysate binding, 635 nm fluorescence, higher = more signal;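 note: probe is lysate of COS7 cells overexpressing human LULL1; score merges per-feature 667 nm fluorescence with signal-to-noise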
Torsin-1A-interacting protein 2 (Homo sapiens), sequence (Q8NFQ8 whole entry, looked up): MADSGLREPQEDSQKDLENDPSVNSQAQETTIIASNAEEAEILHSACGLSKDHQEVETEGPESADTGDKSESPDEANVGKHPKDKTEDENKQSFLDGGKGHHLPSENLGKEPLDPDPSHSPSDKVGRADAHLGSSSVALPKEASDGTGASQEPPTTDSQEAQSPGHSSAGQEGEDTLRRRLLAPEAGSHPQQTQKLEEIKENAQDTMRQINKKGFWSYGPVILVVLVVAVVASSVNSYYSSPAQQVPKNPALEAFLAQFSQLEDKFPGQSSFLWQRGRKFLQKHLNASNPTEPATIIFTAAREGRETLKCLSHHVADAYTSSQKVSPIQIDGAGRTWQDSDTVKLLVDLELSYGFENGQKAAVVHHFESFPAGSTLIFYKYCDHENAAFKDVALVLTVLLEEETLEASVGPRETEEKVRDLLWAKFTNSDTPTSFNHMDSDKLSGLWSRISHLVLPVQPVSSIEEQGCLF

[6] = E. coli growth modulation, two-sided OD650, primary screen, E. coli filamentation project, strain DRC41, 24 h (AID 1093); conditions: OD650, 24 h, higher = more signal, called active from +8 up or from −8 down;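 note: MC1000 strain lacking acrAB efflux and sulA so SOS filamentation is blocked; test concentration not given here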
[7] = small-molecule microarray binders of probe aLefty2, primary screen, biochemical, biotinylated probe, 635/667 nm fluorescence (AID 1094); conditions: higher = more signal;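 note: score merges spot fluorescence near 667 nm with spot signal-to-noise ratio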
[8] = test system: Noggin (protein binding on small-molecule microarray); assay: Noggin binders on small-molecule microarray, primary screen, biochemical, 635/667 nm fluorescence (AID 1095); conditions: 635 nm fluorescence, higher = more signal;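 note: score merges 667 nm feature fluorescence with signal to noise over triplicate slides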
[9] = target: Neurogenic locus notch homolog protein 3 (Homo sapiens) (UniProt Q9UM47); assay: NOTCH3 binders on small-molecule microarray, primary screen, biochemical, 635/667 nm fluorescence (AID 1096); conditions: NOTCH3 binding, 635 nm fluorescence, higher = more signal
Neurogenic locus notch homolog protein 3 (Homo sapiens), sequence (Q9UM47 whole entry, looked up): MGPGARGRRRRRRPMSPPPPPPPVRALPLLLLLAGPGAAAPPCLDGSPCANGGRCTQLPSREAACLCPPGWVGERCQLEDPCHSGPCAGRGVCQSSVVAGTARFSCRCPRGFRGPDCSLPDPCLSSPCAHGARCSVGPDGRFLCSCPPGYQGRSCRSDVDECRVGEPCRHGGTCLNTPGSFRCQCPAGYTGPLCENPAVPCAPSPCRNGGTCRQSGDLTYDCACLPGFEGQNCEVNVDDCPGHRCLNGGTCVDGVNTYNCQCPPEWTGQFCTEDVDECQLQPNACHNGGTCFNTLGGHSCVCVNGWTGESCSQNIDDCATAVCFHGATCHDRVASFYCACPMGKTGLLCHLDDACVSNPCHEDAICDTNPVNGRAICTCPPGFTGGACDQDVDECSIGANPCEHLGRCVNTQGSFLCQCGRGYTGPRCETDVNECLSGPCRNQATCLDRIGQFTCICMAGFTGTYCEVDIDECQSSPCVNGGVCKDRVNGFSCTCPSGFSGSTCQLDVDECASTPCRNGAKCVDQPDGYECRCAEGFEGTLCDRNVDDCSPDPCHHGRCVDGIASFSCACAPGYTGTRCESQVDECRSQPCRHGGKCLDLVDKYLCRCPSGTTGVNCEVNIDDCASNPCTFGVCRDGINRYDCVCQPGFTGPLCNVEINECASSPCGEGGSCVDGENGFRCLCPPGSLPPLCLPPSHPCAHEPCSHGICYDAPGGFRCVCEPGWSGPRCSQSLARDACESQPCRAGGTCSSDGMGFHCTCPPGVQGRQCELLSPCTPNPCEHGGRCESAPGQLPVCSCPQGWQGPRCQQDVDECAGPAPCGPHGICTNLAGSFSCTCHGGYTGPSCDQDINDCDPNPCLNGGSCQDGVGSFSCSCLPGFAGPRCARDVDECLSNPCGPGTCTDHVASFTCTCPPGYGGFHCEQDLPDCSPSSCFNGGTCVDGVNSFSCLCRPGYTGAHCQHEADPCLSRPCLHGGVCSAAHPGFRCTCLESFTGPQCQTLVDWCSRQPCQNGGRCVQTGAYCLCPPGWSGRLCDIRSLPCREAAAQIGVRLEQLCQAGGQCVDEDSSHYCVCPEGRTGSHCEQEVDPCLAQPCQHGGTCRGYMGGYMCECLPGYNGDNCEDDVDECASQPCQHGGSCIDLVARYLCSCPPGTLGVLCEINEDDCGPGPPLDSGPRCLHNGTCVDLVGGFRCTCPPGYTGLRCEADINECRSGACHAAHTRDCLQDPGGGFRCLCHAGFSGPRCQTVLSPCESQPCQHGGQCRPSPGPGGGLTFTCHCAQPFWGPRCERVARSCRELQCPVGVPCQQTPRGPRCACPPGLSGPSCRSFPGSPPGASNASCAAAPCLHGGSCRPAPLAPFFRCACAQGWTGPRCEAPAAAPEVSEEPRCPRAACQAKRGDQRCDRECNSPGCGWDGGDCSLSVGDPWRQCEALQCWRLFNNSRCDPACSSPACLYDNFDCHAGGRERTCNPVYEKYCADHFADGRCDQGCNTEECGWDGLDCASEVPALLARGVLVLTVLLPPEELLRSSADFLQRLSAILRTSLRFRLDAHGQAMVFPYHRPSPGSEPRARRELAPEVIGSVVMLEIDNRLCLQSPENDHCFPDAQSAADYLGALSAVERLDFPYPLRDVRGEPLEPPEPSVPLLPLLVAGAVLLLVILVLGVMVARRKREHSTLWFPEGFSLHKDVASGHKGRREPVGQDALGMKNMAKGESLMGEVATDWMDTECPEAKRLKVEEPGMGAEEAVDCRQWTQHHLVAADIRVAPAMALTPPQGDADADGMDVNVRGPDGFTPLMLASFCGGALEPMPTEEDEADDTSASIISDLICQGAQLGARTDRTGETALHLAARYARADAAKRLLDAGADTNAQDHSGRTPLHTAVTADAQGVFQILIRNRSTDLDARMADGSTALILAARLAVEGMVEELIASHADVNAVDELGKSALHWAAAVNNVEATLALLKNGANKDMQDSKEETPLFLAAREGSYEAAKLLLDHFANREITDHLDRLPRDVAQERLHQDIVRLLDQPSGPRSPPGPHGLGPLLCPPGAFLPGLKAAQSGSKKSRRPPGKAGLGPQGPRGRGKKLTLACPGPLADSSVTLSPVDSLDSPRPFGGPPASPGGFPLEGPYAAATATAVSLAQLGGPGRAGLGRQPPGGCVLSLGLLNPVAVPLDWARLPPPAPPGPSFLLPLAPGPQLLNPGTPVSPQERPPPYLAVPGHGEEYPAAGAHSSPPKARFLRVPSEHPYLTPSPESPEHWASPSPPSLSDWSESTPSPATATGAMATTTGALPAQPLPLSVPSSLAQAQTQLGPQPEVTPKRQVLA

[10] = small-molecule microarray binders of probe aEGFR, primary screen, biochemical, biotinylated probe, 635/667 nm fluorescence (AID 1097); conditions: higher = more signal;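 note: probe is a biotinylated anti-EGFR antibody binding compounds printed on slides; score combines fluorescence near 667 nm and signal to noise of each spot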
[11] = test system: Plasmodium falciparum Sir2 (PF13_0152, Sir2A); assay: pfSir2 binders on small-molecule microarrays, primary screen, biochemical, small-molecule microarray, 635 nm fluorescence (AID 1098); conditions: small-molecule microarray binding, fluorescence 635 nm; higher = more signal;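 note: score merges spot fluorescence intensity with its signal-to-noise ratio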
[12] = small-molecule microarray binders of probe aDKK1, primary screen, biochemical, biotinylated probe, 635/667 nm fluorescence (AID 1099); conditions: higher = more signal;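 note: score merges 667nm spot fluorescence with signal to noise across triplicate slides; reference of the scale not given here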
[13] = small-molecule microarray binders of probe aCHRDL2, primary screen, biochemical, biotinylated probe, 635/667 nm fluorescence (AID 1100); conditions: higher = more signal
[14] = splicing luciferase reporter signal modulators, primary screen, spliceosome inhibition project, cell-based, HEK293, splice +/- reporter (AID 1101); conditions: luminescence, 24 h, higher = more signal, called active from +8 up or from −8 down;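 note: HEK293 cells carrying a splicing-competent luciferase reporter gene; test concentration not given here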
[15] = target: Fibroblast growth factor 10 (Homo sapiens) (UniProt O15520); assay: FGF10 binders on small-molecule microarrays, primary screen, biochemical, small-molecule microarray, 635 nm fluorescence (AID 1102); conditions: FGF10 binding, fluorescence 635 nm, higher = more signal
Fibroblast growth factor 10 (Homo sapiens), sequence (O15520 whole entry, looked up): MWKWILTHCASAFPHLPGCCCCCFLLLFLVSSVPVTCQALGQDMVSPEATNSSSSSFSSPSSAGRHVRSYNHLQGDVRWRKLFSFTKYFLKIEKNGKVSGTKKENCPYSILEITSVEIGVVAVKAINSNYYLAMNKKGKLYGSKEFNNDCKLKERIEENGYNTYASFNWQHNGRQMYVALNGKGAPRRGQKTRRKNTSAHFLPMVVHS

[16] = test system: glycogen synthase kinase-3 (GSK3A per assay name; protocol says GSK3B); assay: GSK3 binders on small-molecule microarrays, primary screen, biochemical, small-molecule microarray, 635 nm fluorescence, GSK3A (AID 1103); conditions: small-molecule microarray binding, fluorescence 635 nm; higher = more signal; note: the record names both GSK3A and GSK3B
[17] = target: Epidermal growth factor receptor (Homo sapiens) (UniProt P00533); assay: EGFR binders on small-molecule microarrays, primary screen, biochemical, small-molecule microarray, 635 nm fluorescence (AID 1104); conditions: EGFR binding, higher = more signal;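 note: score merges 667 nm emission intensity with spot signal to noise over triplicate slides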
Epidermal growth factor receptor (Homo sapiens), sequence (P00533 whole entry, looked up): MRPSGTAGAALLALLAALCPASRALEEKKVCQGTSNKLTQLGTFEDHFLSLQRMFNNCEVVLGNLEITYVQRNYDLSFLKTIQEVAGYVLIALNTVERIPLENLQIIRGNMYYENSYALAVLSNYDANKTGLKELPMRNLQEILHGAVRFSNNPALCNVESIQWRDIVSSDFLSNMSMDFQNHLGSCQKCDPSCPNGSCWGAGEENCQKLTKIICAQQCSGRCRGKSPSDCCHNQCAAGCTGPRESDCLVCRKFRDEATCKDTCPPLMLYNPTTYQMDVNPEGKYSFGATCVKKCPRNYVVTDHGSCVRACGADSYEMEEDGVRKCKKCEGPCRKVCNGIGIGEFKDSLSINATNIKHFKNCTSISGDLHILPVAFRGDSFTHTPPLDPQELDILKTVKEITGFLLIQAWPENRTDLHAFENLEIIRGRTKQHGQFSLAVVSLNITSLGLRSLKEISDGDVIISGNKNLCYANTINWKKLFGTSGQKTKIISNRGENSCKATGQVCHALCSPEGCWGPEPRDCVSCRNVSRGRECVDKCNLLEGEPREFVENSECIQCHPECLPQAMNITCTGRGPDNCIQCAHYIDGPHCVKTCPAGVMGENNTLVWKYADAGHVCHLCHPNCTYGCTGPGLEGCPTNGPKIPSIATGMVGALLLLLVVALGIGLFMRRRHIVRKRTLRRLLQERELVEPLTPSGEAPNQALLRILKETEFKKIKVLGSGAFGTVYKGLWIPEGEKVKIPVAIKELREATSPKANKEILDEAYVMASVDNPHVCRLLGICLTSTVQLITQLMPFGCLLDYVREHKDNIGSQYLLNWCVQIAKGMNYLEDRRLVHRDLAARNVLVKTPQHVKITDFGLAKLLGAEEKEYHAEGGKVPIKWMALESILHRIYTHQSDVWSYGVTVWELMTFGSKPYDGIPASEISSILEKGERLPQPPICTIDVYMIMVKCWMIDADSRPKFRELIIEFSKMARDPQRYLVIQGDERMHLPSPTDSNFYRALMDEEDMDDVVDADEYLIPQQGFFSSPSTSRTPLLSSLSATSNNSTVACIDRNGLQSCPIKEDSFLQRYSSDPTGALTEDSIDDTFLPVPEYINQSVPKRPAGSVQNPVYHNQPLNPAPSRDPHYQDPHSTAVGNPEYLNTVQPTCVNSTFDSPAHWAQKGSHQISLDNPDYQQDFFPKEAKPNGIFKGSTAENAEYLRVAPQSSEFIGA

[18] = target: Follistatin-related protein 3 (Homo sapiens) (UniProt O95633); assay: FSTL3 binders on small-molecule microarrays, primary screen, biochemical, small-molecule microarray, 635 nm fluorescence (AID 1105); conditions: FSTL3 binding, higher = more signal;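 note: score merges emission near 667 nm and signal to noise per printed spot across three slides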
Follistatin-related protein 3 (Homo sapiens), sequence (O95633 whole entry, looked up): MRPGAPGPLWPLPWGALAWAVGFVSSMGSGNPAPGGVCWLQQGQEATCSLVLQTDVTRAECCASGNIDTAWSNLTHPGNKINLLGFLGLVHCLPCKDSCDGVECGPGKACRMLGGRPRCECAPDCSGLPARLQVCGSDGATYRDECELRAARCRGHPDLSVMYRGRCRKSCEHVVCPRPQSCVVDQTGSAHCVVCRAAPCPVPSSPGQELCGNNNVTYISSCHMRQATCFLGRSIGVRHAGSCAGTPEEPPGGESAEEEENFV

[19] = target: Dickkopf-related protein 1 (Homo sapiens) (UniProt O94907); assay: DKK1 binders on small-molecule microarrays, primary screen, biochemical, small-molecule microarray, 635 nm fluorescence scan (AID 1106); conditions: DKK1 binding, higher = more signal;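 note: score merges emission near 667 nm with signal to noise over three replicate slides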
Dickkopf-related protein 1 (Homo sapiens), sequence (O94907 whole entry, looked up): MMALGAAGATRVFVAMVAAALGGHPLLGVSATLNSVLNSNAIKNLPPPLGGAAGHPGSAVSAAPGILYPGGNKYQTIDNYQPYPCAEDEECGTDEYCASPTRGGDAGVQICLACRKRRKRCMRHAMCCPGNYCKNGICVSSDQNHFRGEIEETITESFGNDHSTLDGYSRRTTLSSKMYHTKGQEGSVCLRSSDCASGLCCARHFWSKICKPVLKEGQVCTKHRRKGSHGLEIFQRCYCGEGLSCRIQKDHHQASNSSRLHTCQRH

[20] = test system: Inhibin beta A chain (activin A); assay: INHBA (activin A) binders on microarrays, primary screen, biochemical, small-molecule microarray, 635 nm fluorescence scan (AID 1107); conditions: small-molecule microarray binding, higher = more signal;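 note: mouse activin A protein probed at 4.33 µg/mL on printed slides; score merges bound-protein fluorescence near 667 nm with spot signal-to-noise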

Structure (SMILES)	composite z-score [1]	z-score [2]	z-score [3]	z-score [4]	composite z-score [5]	z-score [6]	composite z-score [7]	composite z-score [8]	composite z-score [9]	composite z-score [10]	composite z-score [11]	composite z-score [12]	composite z-score [13]	z-score [14]	composite z-score [15]	composite z-score [16]	composite z-score [17]	composite z-score [18]	composite z-score [19]	composite z-score [20]
CCCCCCCCCCC(O)C1C=CC2C(=O)N(c3ccccc3)C(=O)C2N1Nc1ccc(C#N)cc1 (stereo not given)	1.37	0.614 (inactive)	0.53 (inactive)	2.57 (inactive)	3.36	-0.983 (inactive)	0.12	0.0931	1.09	0.0288	0.905	0.44	1.09	1.08 (inactive)	1.06	1.02	0.17	0.788	-0.517	1.02
Oc1ccc2cc[n+](Cc3cc4c(cc3Br)OCO4)cc2c1	0.621	1.07 (inactive)	-1.41 (inactive)	0.645 (inactive)	-0.252	-0.603 (inactive)	0.0894	-0.883	-1.11	-0.211	-1.19	0.144	0.452	-0.95 (inactive)	-0.633	-1.16	-0.243	-0.456	-0.14	0.398
[N-]=[N+]=Nc1ccccc1C[C@]1(C(=O)O)COC(c2ccc(OCCCO)cc2)=N1	-0.767	-0.458 (inactive)	-0.88 (inactive)	0.559 (inactive)	1.66	-0.408 (inactive)	-0.195	-0.476	-0.609	-0.0079	1.15	0.336	0.829	-1.08 (inactive)	-0.51	-1.1	-0.473	-0.543	-0.885	0.764
CCCC[C@@H](O)C1=C(COC)C[C@H]2C(=O)N(C)C(=O)[C@H]2[C@H]1CO	0.0449	-2.33 (inactive)	-1.77 (inactive)	-1.21 (inactive)	-0.419	1.1 (inactive)	-0.353	0.578	-0.277	-0.156	0.0237	-0.491	-0.532	-0.857 (inactive)	0.0965	-0.0596	-0.0915	0.344	0.339	0.581
CCCC=C(CCC)[C@@H](NS(=O)(=O)c1ccc(C(F)(F)F)cc1)c1ccccc1	0.907	1.22 (inactive)	1.46 (inactive)	3.03 (inactive)	1.41	-1.74 (inactive)	0.0749	-0.0917	0.275	-0.0415	0.156	-0.001	0.614	-0.172 (inactive)	0.0772	0.571	-0.585	-0.143	-0.61	0.388
CC(C)C(CO)N1C(=O)[C@@H]2C3C(=O)OCCC/C=C\[C@H]3OC23C=CCN(Cn2nnc4ccccc42)C(=O)[C@@H]13 (stereo not given in full)	0.828	0.0005 (inactive)	-0.299 (inactive)	0.0668 (inactive)	3.72	0.167 (inactive)	-0.159	-0.421	0.144	-0.268	0.192	-0.0842	0.543	0.323 (inactive)	-0.727	-0.2	-0.636	-0.359	-1.13	0.223
COC(=O)C1=CC(CCCO)=CC(c2ccc(CN3CCCC3)cc2)N(Cc2cccc(OC(F)(F)F)c2)C=C1C(=O)OC (stereo not given)	1.44	-1.22 (inactive)	-9.89 (active)	-1.11 (inactive)	3.31	-2.59 (inactive)	0.373	-0.116	0.888	-0.0418	1.26	0.752	0.82	-0.656 (inactive)	0.641	0.68	0.121	0.637	-0.271	0.976
COc1ccc(CCNC(=O)[C@@]2(Cc3ccccc3I)c3ccccc3C(=O)N(C3CCCCC3)[C@H]2c2ccc(CO)cc2)cc1	1.36	-2.01 (inactive)	-1.81 (inactive)	-0.742 (inactive)	2.3	-1.41 (inactive)	-0.0176	-0.275	0.566	-0.115	1.41	0.0563	0.58	-1.17 (inactive)	-0.277	0.302	-0.354	0.123	-0.41	0.272
Cc1ccc(S[C@]2(C(=O)NCC(F)(F)F)CC(=O)N(Cc3cc(C(F)(F)F)cc(C(F)(F)F)c3)[C@@H]2c2ccc(CO)cc2)cc1	1.31	0.0966 (inactive)	-0.322 (inactive)	-1.53 (inactive)	1.79	-0.002 (inactive)	-0.152	-0.556	-0.133	-0.181	1.13	-0.193	0.532	0.507 (inactive)	-0.463	-0.864	-0.814	-0.861	-0.928	-0.45
C=CCNC(=O)[C@@H]1[C@H]2C(=O)O[C@H](c3ccccc3)[C@H](c3ccccc3)N2[C@H](c2ccc(O)cc2)[C@@]12C(=O)N(C(=O)OCCOC)c1ccc(C#CC3=CCCCC3)cc12	1.49	0.675 (inactive)	0.428 (inactive)	0.969 (inactive)	2.25	-0.633 (inactive)	-0.156	1.14	1.09	-0.0697	1.04	-0.122	-0.294	-1.19 (inactive)	0.965	1.29	0.714	1.09	0.53	0.492

From PubChem BioAssay
